Compound activity as filed in PubChem.
Shown are actives, neighbours in structure and some others; about 12% of the full set was active somewhere.
HCV inh = qHTS Assay for Inhibitors of Hepatitis C Virus (HCV); Huh7.5.1 HCVcc-Cre infection, luciferase reporter, 44 h; Potency, µM (doses to about 41.8 µM), hits mostly inhibitors; 3.4% of 340,000 active; AID 651820, 2012
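After 44 h co-culture of compound, cells and HCVcc-Cre (~0.5 moi), substrate is added for 15 min at room temperature and luciferase measured over 15 sec. Cells were seeded at 1,000/well and pre-cultured 4 h.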
Pf growth 96h = Primary qHTS for delayed death inhibitors of the malarial parasite plastid, 96 hour incubation; P. falciparum luciferase reporter growth, 96 h; Potency, µM (titrated, usually from 28.7 µM), hits mostly inhibitors; 6.9% of 320,000 active; AID 504834, 2011
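Luminescence readout: decreased luciferase signal marks inhibited growth of reporter-expressing P. falciparum in infected red cells (2% hematocrit, 0.05% parasitemia final), exposed to compound two generations (96 h, 37 C, 5% CO2).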
NS1 inh = qHTS Assay for Inhibitors of Influenza NS1 Protein Function; Potency, µM (doses to about 46.1 µM); 0.4% of 270,000 active; calls by dose curve; also: actives are rising curves; nearly all actives have a fitted effect of over 50% in size
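Compounds were scored for reversing the slow growth caused by influenza A NS1 in S. cerevisiae, measured by optical density at 600 nm. Assay medium contained 2% galactose at pH 6.0; NS1-free yeast of the same strain were the positive control.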
SARS PLP yeast = qHTS of Yeast-based Assay for SARS-CoV PLP; 0.19% of 330,000 active; Potency, µM (highest dose often 32.9 µM), hits mostly activators; S. cerevisiae expressing SARS-CoV PLpro, growth rescue; AID 485353, 2010; calls by dose curve; also: nearly all actives have a fitted effect of over 55% in size
Pf growth 48h = Primary qHTS for delayed death inhibitors of the malarial parasite plastid, 48 hour incubation. P. falciparum luciferase growth in erythrocytes, 48 h. Potency, µM (highest dose often 28.7 µM), usual class: inhibitors. 5.9% of 310,000 active. AID 504832, 2011
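Firefly luciferase activity from engineered P. falciparum reports growth; inhibitors lower the luminescent signal. Cultures contained 2% hematocrit erythrocytes at 0.1% final parasitemia.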
AMA1 RON2 block = qHTS for Inhibitors of AMA1-RON; Towards Development of Antimalarial Drug Lead: Primary Screen. Plasmodium falciparum AMA1 (3D7) - RON2 peptide interaction. AlphaScreen AMA1-biotinylated RON2 peptide binding. Potency, µM (highest dose often 58.2 µM), most hits filed as inhibitors. 0.2% of 360,000 active; also: nearly all actives have a fitted effect of over 45% in size
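AMA1 (3D7) with his tag at 25 nM final met compounds first, then biotinylated RON2 peptide at 25 nM; detection used donor plus acceptor beads, 10 µg/mL apiece, read by AlphaScreen after 30 min at room temperature.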
Each line names hits and unclear results; the compound was inactive in the other large screens; ! = not confirmed by another sample. Unless noted, calls follow the shape of the dose curve; as a rule, active = well fitted curve in the direction sought with a large enough effect; inconclusive = small, poorly fitted or top-dose-only effect, or another doubt; inactive = no such curve, though single readings can be large; an effect the other way counts as inactive or inconclusive.

CCOC(=O)c1[nH]c(C)c(C(=O)NCc2ccc(Cl)cc2)c1C	Pf growth 96h inconclusive, Pf growth 48h inconclusive (no result: HCV inh)
CCOc1ccc(NC(=O)N(CCN2CCOCC2)Cc2ccc3c(c2)CCCN3CC)cc1	Pf growth 48h inconclusive, AMA1 RON2 block inconclusive
COc1ccc(F)cc1C(=O)C1CCCN(C(=O)C2=C(C)OCCO2)C1 (stereo not drawn)	none
COc1ccc(-c2cc(=O)oc3cc(OCC(=O)N(C)C)ccc23)cc1	Pf growth 96h 10µM, Pf growth 48h inconclusive
COc1ccc(/C=N/NC(=O)c2nnn(-c3nonc3N)c2-c2cccs2)cc1OC	Pf growth 96h inconclusive, Pf growth 48h inconclusive
COc1ccc(NS(=O)(=O)c2ccc(N3CCOCC3)c(NC(=O)c3ccccc3Cl)c2)cc1	HCV inh inconclusive, Pf growth 48h 10.4µM
CC(C)(C)c1ccc(S(=O)(=O)N2CCC(CO)(CC3CCCCO3)CC2)cc1 (stereo not drawn)	Pf growth 96h inconclusive, Pf growth 48h 2.3µM
O=C(N/N=C/c1cc2c(c([N+](=O)[O-])c1)OCO2)c1ccncc1	Pf growth 96h 2.3µM
CC[n+]1c(/C=C/N(C)c2ccccc2)n(-c2ccccc2)c2ccc(-c3nc4ccccc4s3)cc21	HCV inh 5.62µM
CCC(C)c1c(O)nc(SCC(=O)Nc2ccccc2)[nH]c1=O (stereo not drawn)	none
COc1cccc(C2Nc3c(F)cc(Br)cc3C3C=CCC32)c1OC (stereo not drawn)	Pf growth 96h 11.7µM, Pf growth 48h 9.28µM
COCCn1c(SCC(=O)NC2CC2)nc2ccccc21	none (no result: NS1 inh)
Cc1ccc(N=C2NC(=O)/C(=C/C=C/c3ccco3)S2)cc1	Pf growth 96h inconclusive, Pf growth 48h inconclusive
CCC(=O)Nc1cccc(C2=NOC3(C2)C[C@@H](C(N)=O)N(C(=O)c2ccccc2C(=O)c2ccccc2)C3)c1 (stereo partly drawn)	Pf growth 96h inconclusive, Pf growth 48h inconclusive
CCOC(=O)Nc1ccc2c(c1)N(C(=O)CCN1CCOCC1)c1ccccc1S2	HCV inh inconclusive, Pf growth 96h inconclusive, Pf growth 48h 15µM!
CN(C)N1C(N)=C(C#N)C(c2ccsc2)C2=C1CC(C)(C)CC2=O (stereo not drawn)	none
CC(C)Oc1ccc(S(=O)(=O)N2CCOCC2)cc1NC(=O)c1ccc(N2CCCC2=O)cc1	Pf growth 96h 1.31µM, Pf growth 48h 4.15µM
CCCCN1C(=O)CCC(C(=O)O)C1c1ccc([N+](=O)[O-])cc1 (stereo not drawn)	none
c1ccc(Cn2nnc(CNc3ccccc3)c2-c2c(CNc3ccccc3)nnn2Cc2ccccc2)cc1	Pf growth 96h 1.85µM, Pf growth 48h 2.62µM
Nc1cc(=O)[nH]c(SCC(=O)Nc2cccc(Cl)c2Cl)n1	none (no result: NS1 inh)
Cc1ccc(NC(=S)NNc2ccc(C(=O)O)cc2[N+](=O)[O-])cc1C	none (no result: Pf growth 96h, NS1 inh, SARS PLP yeast, Pf growth 48h)
CCOC(=O)c1c(-c2ccc(C)o2)csc1NC(=O)COC(=O)c1ccc(NC(N)=O)cc1	HCV inh inconclusive, Pf growth 48h 8.28µM (no result: Pf growth 96h)
O=C(Nc1ccccc1)Nc1nnc(Cc2ccc(F)cc2)s1	Pf growth 96h 8.28µM, Pf growth 48h inconclusive
COc1ccccc1NS(=O)(=O)c1cc(NC(C)=O)ccc1N1CCCCC1	Pf growth 96h 9.3µM (no result: NS1 inh)
O=C(Cn1cccc1C(=O)c1ccccc1)NCc1cccc(Cl)c1	Pf growth 96h 13.1µM (no result: NS1 inh)
Cc1cc(C)c(C)c(S(=O)(=O)NCc2ccc(C(=O)N3CCCCC3)cc2)c1C	HCV inh inconclusive, Pf growth 96h 0.415µM, Pf growth 48h 1.04µM
